The full ranking holds about 1,100 compounds; the median of “Wnt reporter firefly/Renilla luciferase ratio relative to plate median” is about 1.1, and the highest 2% start at about 1.6. This is one part of a sample in which the highest values are shown more often than they occur.

This assay deals with HEK293T (UBE3A T485A transfected, BAR Wnt reporter). Briefly: Wnt reporter firefly/Renilla luciferase ratio relative to plate median (fold (linear ratio)); higher = more Wnt/beta-catenin reporter activation. The following applies: 24 h. An outline of the steps: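 Using Fugene 6, HEK293T cells in white 384-well plates (4500 cells/well; DMEM, 10% FBS, 37°C, 5% CO2) were transfected with a BAR firefly luciferase Wnt reporter, TK-Renilla and an expression plasmid. After four hours, robots dosed the chemicals at 0.01–100 uM, and a Dual-Glo luciferase readout followed 24 h later. Per-plate median-centred firefly/Renilla ratios gave Wnt activity, while per-plate median-centred raw Renilla signals gave cell health. Four biological replicates were averaged.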

Turning to `CNC(=O)ON=C(SC)C(=O)N(C)C` [Oxamyl], the “Wnt reporter firefly/Renilla luciferase ratio” value was determined as 1.55 (concentration: 0.01 uM); 1.22 (concentration: 0.1 uM); 1.11 (concentration: 1 uM); 1.43 (concentration: 10 uM); 0.291 (concentration: 100 uM).

In the case of `CCC(C)(c1ccc(O)cc1)c1ccc(O)cc1` [Bisphenol B], the “Wnt reporter firefly/Renilla luciferase ratio” value worked out at 1.11 (concentration: 0.1 uM), 0.969 (concentration: 1 uM), 0.999 (concentration: 10 uM) and 0.0398 (concentration: 100 uM).

Regarding `O=[N+]([O-])c1ccc(Oc2ccc(Cl)cc2Cl)cc1` [Nitrofen], the “Wnt reporter firefly/Renilla luciferase ratio” value by setting is: (concentration: 0.1 uM) 1.04; (concentration: 1 uM) 0.882; (concentration: 10 uM) 1.01; (concentration: 100 uM) 1.28.

As to `O=P(O)(O)CCCl` [Ethephon], the “Wnt reporter firefly/Renilla luciferase ratio” value is, setting by setting: (concentration: 0.01 uM) 0.756; (concentration: 0.1 uM) 1.23; (concentration: 1 uM) 1.18; (concentration: 10 uM) 0.988; (concentration: 100 uM) 1.19.

As for `CCC(C)c1cc([N+](=O)[O-])cc([N+](=O)[O-])c1O` (centres undefined) [Dinoseb], the “Wnt reporter firefly/Renilla luciferase ratio” value is, setting by setting: (concentration: 0.1 uM) 0.797; (concentration: 1 uM) 0.806; (concentration: 10 uM) 0.929.

For the compound `CC(C)(C)C(O)(CCc1ccc(Cl)cc1)Cn1cncn1` (centres undefined) [Tebuconazole], the “Wnt reporter firefly/Renilla luciferase ratio” value was found to be 1.04 (concentration: 0.1 uM), 0.915 (concentration: 1 uM), 0.972 (concentration: 10 uM) and 0.461 (concentration: 100 uM).

With `CCCOC/C(=N\c1ccc(Cl)cc1C(F)(F)F)n1ccnc1` [Triflumizole], the “Wnt reporter firefly/Renilla luciferase ratio” value reads like this: (concentration: 0.01 uM) 1.29; (concentration: 0.1 uM) 1.65; (concentration: 1 uM) 1.53; (concentration: 10 uM) 1.91; (concentration: 100 uM) 1.72.

Turning to `COc1cnc(OC)n2nc(NS(=O)(=O)c3c(OCC(F)F)cccc3C(F)(F)F)nc12` [Penoxsulam], the “Wnt reporter firefly/Renilla luciferase ratio” value (concentration: 0.01 uM) came out at 1.12; the “Wnt reporter firefly/Renilla luciferase ratio” value (concentration: 0.1 uM) was found to be 1.09; the “Wnt reporter firefly/Renilla luciferase ratio” value (concentration: 1 uM) was 1.29; the “Wnt reporter firefly/Renilla luciferase ratio” value (concentration: 10 uM) turned out to be 1.38; the “Wnt reporter firefly/Renilla luciferase ratio” value (concentration: 100 uM) stood at 1.75.

In the case of `CCCCOC(=O)c1ccccc1C(=O)O` [Monobutyl phthalate], the “Wnt reporter firefly/Renilla luciferase ratio” value was 1.07 (concentration: 0.01 uM); 1.12 (concentration: 0.1 uM); 2.24 (concentration: 1 uM); 1.14 (concentration: 10 uM); 1.75 (concentration: 100 uM).

On to `COc1cc(OC)nc(NC(=O)[N-]S(=O)(=O)c2ncccc2OCC(F)(F)F)n1.[Na+]` [Trifloxysulfuron-sodium], for which the “Wnt reporter firefly/Renilla luciferase ratio” value runs as follows: (concentration: 0.01 uM) 1.06; (concentration: 0.1 uM) 1.02; (concentration: 1 uM) 1.23; (concentration: 10 uM) 1.22; (concentration: 100 uM) 1.52.

In the case of `Oc1ccccc1Cl` [2-Chlorophenol], the “Wnt reporter firefly/Renilla luciferase ratio” value (concentration: 0.1 uM) is 0.951, the “Wnt reporter firefly/Renilla luciferase ratio” value (concentration: 1 uM) came out at 0.944, the “Wnt reporter firefly/Renilla luciferase ratio” value (concentration: 10 uM) was determined as 1.24 and the “Wnt reporter firefly/Renilla luciferase ratio” value (concentration: 100 uM) came to 1.52.

As for `Nc1c(Cl)c(Cl)nc(C(=O)O)c1Cl` [Picloram], the “Wnt reporter firefly/Renilla luciferase ratio” value (concentration: 0.01 uM) came to 0.972; the “Wnt reporter firefly/Renilla luciferase ratio” value (concentration: 0.1 uM) was found to be 1.47; the “Wnt reporter firefly/Renilla luciferase ratio” value (concentration: 1 uM) came to 1; the “Wnt reporter firefly/Renilla luciferase ratio” value (concentration: 10 uM) was determined as 1.13; the “Wnt reporter firefly/Renilla luciferase ratio” value (concentration: 100 uM) is 1.28.

For `CON=C(C(=O)OC)c1ccccc1CON=C(C)c1cccc(C(F)(F)F)c1` [Trifloxystrobin], the “Wnt reporter firefly/Renilla luciferase ratio” value came out at 0.871 (concentration: 0.01 uM), 1.03 (concentration: 0.1 uM), 0.939 (concentration: 1 uM) and 0.327 (concentration: 10 uM).

Take `O=C(O)C(F)(F)C(F)(F)C(F)(F)C(F)(F)C(F)(F)C(F)(F)C(F)(F)C(F)(F)C(F)(F)C(F)(F)F` [Perfluoroundecanoic acid]: the “Wnt reporter firefly/Renilla luciferase ratio” value was determined as 1.11 (concentration: 0.1 uM), 0.936 (concentration: 1 uM), 0.954 (concentration: 10 uM) and 0.68 (concentration: 100 uM).

For the compound `N#Cc1cc(Br)c(O)c(Br)c1` [Bromoxynil], the “Wnt reporter firefly/Renilla luciferase ratio” value by setting is: (concentration: 0.01 uM) 0.815; (concentration: 0.1 uM) 0.882; (concentration: 1 uM) 0.923; (concentration: 10 uM) 0.998; (concentration: 100 uM) 0.286.

As to `CN(C)C(=S)SSC(=S)N(C)C` [Thiram], the “Wnt reporter firefly/Renilla luciferase ratio” value came to 1.62 (concentration: 0.01 uM), 1.39 (concentration: 0.1 uM), 1.06 (concentration: 1 uM) and 1.24 (concentration: 10 uM).

In the case of `COP(=O)(OC)O/C(C)=C/C(=O)N(C)C` [Dicrotophos], the “Wnt reporter firefly/Renilla luciferase ratio” value was determined as 1.29 (concentration: 0.01 uM); 1.12 (concentration: 0.1 uM); 1.1 (concentration: 1 uM); 0.957 (concentration: 10 uM); 1.09 (concentration: 100 uM).

For `CCOC(=O)COc1cc(-c2nn(C)c(OC(F)F)c2Cl)c(F)cc1Cl` [Pyraflufen-ethyl], the “Wnt reporter firefly/Renilla luciferase ratio” value is, setting by setting: (concentration: 0.01 uM) 1.13; (concentration: 0.1 uM) 1.63; (concentration: 1 uM) 1.05; (concentration: 10 uM) 1.09; (concentration: 100 uM) 1.13.

Regarding `Cc1ccccc1O` [o-Cresol], the “Wnt reporter firefly/Renilla luciferase ratio” value was found to be 1.01 (concentration: 0.1 uM), 0.966 (concentration: 1 uM), 1.1 (concentration: 10 uM) and 1.15 (concentration: 100 uM).

Turning to `Nc1ccc(-c2ccc(N)cc2)cc1` [Benzidine], the “Wnt reporter firefly/Renilla luciferase ratio” value (concentration: 0.1 uM) amounted to 1.22, the “Wnt reporter firefly/Renilla luciferase ratio” value (concentration: 1 uM) came out at 1.11, the “Wnt reporter firefly/Renilla luciferase ratio” value (concentration: 10 uM) turned out to be 1.23 and the “Wnt reporter firefly/Renilla luciferase ratio” value (concentration: 100 uM) was 0.579.

For the compound `Clc1ccc(C(c2ccc(Cl)cc2)C(Cl)Cl)cc1`, the “Wnt reporter firefly/Renilla luciferase ratio” value (concentration: 0.1 uM) was 0.983, the “Wnt reporter firefly/Renilla luciferase ratio” value (concentration: 1 uM) amounted to 0.999, the “Wnt reporter firefly/Renilla luciferase ratio” value (concentration: 10 uM) was 0.984 and the “Wnt reporter firefly/Renilla luciferase ratio” value (concentration: 100 uM) was determined as 1.16.

With `ClC1=C(Cl)C2(Cl)C3C(Cl)C=CC3C1(Cl)C2(Cl)Cl` (centres undefined) [Heptachlor], the “Wnt reporter firefly/Renilla luciferase ratio” value came out at 0.972 (concentration: 0.1 uM), 1.07 (concentration: 1 uM), 1.17 (concentration: 10 uM) and 1.24 (concentration: 100 uM).

As to `C=C(C)C(=O)[O][Sn]([CH2]CCC)([CH2]CCC)[CH2]CCC` [Tributyltin methacrylate], the “Wnt reporter firefly/Renilla luciferase ratio” value by setting is: (concentration: 0.1 uM) 0.639; (concentration: 1 uM) 0.638; (concentration: 10 uM) 0.679.

As for `CN(C)C(=S)[S-].[Na+]` [Sodium dimethyldithiocarbamate], the “Wnt reporter firefly/Renilla luciferase ratio” value was 1.22 (concentration: 0.1 uM), 0.816 (concentration: 1 uM), 0.751 (concentration: 10 uM) and 0.926 (concentration: 100 uM).

With `COc1nn(CSP(=S)(OC)OC)c(=O)s1` [Methidathion], the “Wnt reporter firefly/Renilla luciferase ratio” value (concentration: 0.01 uM) was 1.41; the “Wnt reporter firefly/Renilla luciferase ratio” value (concentration: 0.1 uM) was found to be 1.74; the “Wnt reporter firefly/Renilla luciferase ratio” value (concentration: 1 uM) stood at 1.33; the “Wnt reporter firefly/Renilla luciferase ratio” value (concentration: 10 uM) is 1.56; the “Wnt reporter firefly/Renilla luciferase ratio” value (concentration: 100 uM) came to 0.818.

With `CCOc1cc(Oc2ccc(C(F)(F)F)cc2Cl)ccc1[N+](=O)[O-]` [Oxyfluorfen], the “Wnt reporter firefly/Renilla luciferase ratio” value turned out to be 1.01 (concentration: 0.01 uM); 1.05 (concentration: 0.1 uM); 0.917 (concentration: 1 uM); 1.07 (concentration: 10 uM); 0.292 (concentration: 100 uM).

Consider `ClC1=C(Cl)C2(Cl)C3C4OC4C(Cl)C3C1(Cl)C2(Cl)Cl` (centres undefined) [Heptachlor epoxide], for which the “Wnt reporter firefly/Renilla luciferase ratio” value is 1.18 (concentration: 0.1 uM), 1.23 (concentration: 1 uM), 1.06 (concentration: 10 uM) and 1.5 (concentration: 100 uM).

With `CCNC(=O)NC(=O)/C(C#N)=N/OC` [Cymoxanil], the “Wnt reporter firefly/Renilla luciferase ratio” value is 1.42 (concentration: 0.01 uM); 1.34 (concentration: 0.1 uM); 1.15 (concentration: 1 uM); 1.29 (concentration: 10 uM); 1.1 (concentration: 100 uM).

As for `N#CSCSC#N` [Methylene bis(thiocyanate)], the “Wnt reporter firefly/Renilla luciferase ratio” value worked out at 0.967 (concentration: 0.01 uM), 0.976 (concentration: 0.1 uM), 1.05 (concentration: 1 uM) and 1.31 (concentration: 10 uM).

On to `CCOCCOC(C)=O` [2-Ethoxyethyl acetate], for which the “Wnt reporter firefly/Renilla luciferase ratio” value runs as follows: (concentration: 0.1 uM) 1.05; (concentration: 1 uM) 0.896; (concentration: 10 uM) 1.18; (concentration: 100 uM) 1.3.

With `Cc1cc(C)cc(C)c1` [1,3,5-Trimethylbenzene], the “Wnt reporter firefly/Renilla luciferase ratio” value by setting is: (concentration: 0.1 uM) 1.01; (concentration: 1 uM) 1.15; (concentration: 10 uM) 1.05; (concentration: 100 uM) 1.12.

Turning to `CCC(C)n1c(=O)[nH]c(C)c(Br)c1=O` (centres undefined) [Bromacil], the “Wnt reporter firefly/Renilla luciferase ratio” value (concentration: 0.01 uM) turned out to be 0.919; the “Wnt reporter firefly/Renilla luciferase ratio” value (concentration: 0.1 uM) was 1; the “Wnt reporter firefly/Renilla luciferase ratio” value (concentration: 1 uM) was 0.995; the “Wnt reporter firefly/Renilla luciferase ratio” value (concentration: 10 uM) came out at 0.904; the “Wnt reporter firefly/Renilla luciferase ratio” value (concentration: 100 uM) was determined as 0.896.

Consider `C=CCc1ccc2c(c1)OCO2` [Safrole], for which the “Wnt reporter firefly/Renilla luciferase ratio” value amounted to 1.26 (concentration: 0.1 uM), 1.37 (concentration: 1 uM), 0.895 (concentration: 10 uM) and 1.23 (concentration: 100 uM).

The values above are taken from the supplement of paper PMC9254222.
